# Several values for one entry are separate records, joined by “and”; a condition that tells them apart may be missing. Identical values can stand only once. Results filed as inconclusive are left out. Where a call stands in place of a potency, no number is given. Some compounds were tested as several samples or in several runs, with calls that do not always agree. Activity calls are given as the source filed them. Calls follow the shape of the dose curve; as a rule, active = well fitted curve in the direction sought with a large enough effect in the repeat runs; inconclusive = weak or mixed curves; inactive = no such curve, though single readings can be large; an effect the other way counts as inactive or inconclusive.
# Assays:
# [1] = A CellTox Green Cytotoxicity Assay to monitor cytotoxicity in HEK293 cells - 40 hour (AID 1224871); also: nearly all actives have a fitted effect of over 45% in size; also: potency is read from the fitted curve at half-maximal effect
# Method in brief: (§1)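 Dead-cell fluorescence measured kinetically: asymmetric cyanine dye, HEK293, 600 cells/well, 5 h settle, 23 nL cpd/DMSO, 37 C, reads 0–40 h every 8 h.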
# [2] = qHTS RealTime-Glo MT Cell Viability Assay in HEK293 cells - 16 hour (AID 1224872); also: nearly all actives have a fitted effect of over 50% in size; also: potency is read from the fitted curve at half-maximal effect
# Method in brief: (§2)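 Quantitative high-throughput screen of the Tox21 10K library in HEK293: cells and RealTime-Glo reagents plated together, compound added at 5 h, luminescence monitored through 40 h at 37 C.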
# [3] = qHTS RealTime-Glo MT Cell Viability Assay in HepG2 cells - 8 hour (AID 1224873); also: nearly all actives have a fitted effect of over 55% in size; also: potency is read from the fitted curve at half-maximal effect
# Method in brief: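 HepG2 cells (600/well) mixed with RealTime-Glo MT reagent, settled 5 h at 37 C/5% CO2 before compound addition. Nonlytic NanoLuc luminescence from viable-cell prosubstrate reduction read repeatedly during 40 h treatment at 37 C.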
# [4] = qHTS RealTime-Glo MT Cell Viability Assay in HEK293 cells - 40 hour (AID 1224874); settings: RealTime-Glo luminescence; max response: stronger effect = lower value; also: nearly all actives have a fitted effect of over 50% in size; also: potency is read from the fitted curve at half-maximal effect
# Method in brief: (§3)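 600 HEK293 cells per well, dispensed already mixed with RealTime-Glo MT reagents. Compound dosing came 5 h later. The same wells were read for luminescence at 0, 8, 16, 24, 32 and 40 h of exposure at 37 C.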
# [5] = A CellTox Green Cytotoxicity Assay to monitor cytotoxicity in HEK293 cells - 24 hour (AID 1224875); also: nearly all actives have a fitted effect of over 45% in size; also: potency is read from the fitted curve at half-maximal effect
# Method in brief: as §1
# [6] = A CellTox Green Cytotoxicity Assay to monitor cytotoxicity in HepG2 cells - 16 hour (AID 1224876); also: nearly all actives have a fitted effect of over 45% in size; also: potency is read from the fitted curve at half-maximal effect
# Method in brief: (§4)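 First, HepG2 cells (600/well) mixed with reagent were plated; second, after 5 h at 37 C they received compounds via pintool; third, fluorescence was measured at 0 h through 40 h at 8 h intervals.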
# [7] = qHTS RealTime-Glo MT Cell Viability Assay in HepG2 cells - 32 hour (AID 1224877); also: nearly all actives have a fitted effect of over 55% in size; also: potency is read from the fitted curve at half-maximal effect
# Method in brief: (§5)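 Compound treatment began 5 h after plating HepG2 cells (600/well) with NanoLuc luciferase and prosubstrate. Plates stayed at 37 C for 40 h; luminescence was captured at six time points, 0 h through 40 h.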
# [8] = A CellTox Green Cytotoxicity Assay to monitor cytotoxicity in HepG2 cells - 24 hour (AID 1224878); also: nearly all actives have a fitted effect of over 45% in size; also: potency is read from the fitted curve at half-maximal effect
# Method in brief: as §4
# [9] = A CellTox Green Cytotoxicity Assay to monitor cytotoxicity in HepG2 cells - 40 hour (AID 1224879); also: nearly all actives have a fitted effect of over 40% in size; also: potency is read from the fitted curve at half-maximal effect
# Method in brief: as §4
# [10] = qHTS RealTime-Glo MT Cell Viability Assay in HEK293 cells - 0 hour (AID 1224880)
# Method in brief: as §3
# [11] = A CellTox Green Cytotoxicity Assay to monitor cytotoxicity in HEK293 cells - 32 hour (AID 1224881); also: nearly all actives have a fitted effect of over 40% in size; also: potency is read from the fitted curve at half-maximal effect
# Method in brief: as §1
# [12] = A CellTox Green Cytotoxicity Assay to monitor cytotoxicity in HepG2 cells - 0 hour (AID 1224882); also: nearly all actives have a fitted effect of over 35% in size
# Method in brief: as §4
# [13] = A CellTox Green Cytotoxicity Assay to monitor cytotoxicity in HepG2 cells - 32 hour (AID 1224883); also: nearly all actives have a fitted effect of over 50% in size; also: potency is read from the fitted curve at half-maximal effect
# Method in brief: as §4
# [14] = A CellTox Green Cytotoxicity Assay to monitor cytotoxicity in HEK293 cells - 8 hour (AID 1224884); also: nearly all actives have a fitted effect of over 35% in size; also: potency is read from the fitted curve at half-maximal effect
# Method in brief: as §1
# [15] = qHTS RealTime-Glo MT Cell Viability Assay in HepG2 cells - 16 hour (AID 1224885); also: nearly all actives have a fitted effect of over 50% in size; also: potency is read from the fitted curve at half-maximal effect
# Method in brief: as §5
# [16] = qHTS RealTime-Glo MT Cell Viability Assay in HEK293 cells - 24 hour (AID 1224886); also: nearly all actives have a fitted effect of over 50% in size; also: potency is read from the fitted curve at half-maximal effect
# Method in brief: as §2
# [17] = qHTS RealTime-Glo MT Cell Viability Assay in HEK293 cells - 8 hour (AID 1224887); also: nearly all actives have a fitted effect of over 50% in size; also: potency is read from the fitted curve at half-maximal effect
# Method in brief: as §3
# [18] = A CellTox Green Cytotoxicity Assay to monitor cytotoxicity in HEK293 cells - 16 hour (AID 1224888); also: nearly all actives have a fitted effect of over 35% in size; also: potency is read from the fitted curve at half-maximal effect
# Method in brief: as §1
# [19] = qHTS RealTime-Glo MT Cell Viability Assay in HepG2 cells - 0 hour (AID 1224889); also: nearly all actives have a fitted effect of over 50% in size
# Method in brief: as §5
# [20] = A CellTox Green Cytotoxicity Assay to monitor cytotoxicity in HepG2 cells - 8 hour (AID 1224890); also: nearly all actives have a fitted effect of over 45% in size; also: potency is read from the fitted curve at half-maximal effect
# Method in brief: as §4
structure (smiles),measurement,setting,value
NC12CC3CC(CC(C3)C1)C2,Potency,[1],inactive
same,Potency,[2],inactive
same,Potency,[3],inactive
same,max response,[4],6.54% (inactive)
same,Potency,[5],inactive
same,Potency,[6],inactive
same,Potency,[7],inactive
same,Potency,[8],inactive
same,Potency,[9],inactive
same,Potency,[10],inactive
same,Potency,[11],inactive
same,Potency,[12],inactive
same,Potency,[13],inactive
same,Potency,[14],inactive
same,Potency,[15],inactive
same,Potency,[16],inactive
same,Potency,[17],inactive
same,Potency,[18],inactive
same,Potency,[19],inactive
same,Potency,[20],inactive
CC(COc1ccccc1)N(CCCl)Cc1ccccc1 (centres undefined),Potency,[1],49.5 µM (active) and 21.3 µM (active)
same,Potency,[2],49.5 µM (active) and 49 µM (active)
same,Potency,[3],inactive
same,Potency,[4],49.5 µM (active) and 49 µM (active)
same,Potency,[5],inactive
same,Potency,[6],inactive
same,Potency,[7],inactive
same,Potency,[8],55.5 µM (active) and inactive
same,Potency,[9],55.5 µM (active)
same,Potency,[10],inactive
same,Potency,[11],55.5 µM (active) and 21.3 µM (active)
same,Potency,[12],inactive
same,Potency,[13],55.5 µM (active)
same,Potency,[14],inactive
same,Potency,[15],inactive
same,Potency,[16],49.5 µM (active) and 49 µM (active)
same,Potency,[17],inactive
same,Potency,[18],inactive
same,Potency,[19],inactive
same,Potency,[20],inactive
CC(C)(C)c1ccc(O)c(C(C)(C)C)c1,Potency,[1],24.4 µM (active) and 34.7 µM (active)
same,Potency,[2],34.5 µM (active)
same,Potency,[3],38.9 µM (active)
same,Potency,[4],38.7 µM (active)
same,max response,[4],-25% (inactive)
same,Potency,[5],21.8 µM (active) and 34.7 µM (active)
same,Potency,[6],48.8 µM (active) and 43.6 µM (active)
same,Potency,[9],48.8 µM (active) and 43.6 µM (active)
same,Potency,[10],inactive
same,Potency,[11],24.4 µM (active) and 34.7 µM (active)
same,Potency,[12],inactive
same,Potency,[13],48.8 µM (active) and 43.6 µM (active)
same,Potency,[14],43.5 µM (active)
same,Potency,[16],38.7 µM (active)
same,Potency,[17],34.5 µM (active)
same,Potency,[18],24.4 µM (active) and 34.7 µM (active)
same,Potency,[20],48.8 µM (active) and 49 µM (active)
CCN(CC)CCOc1ccc(/C(=C(\Cl)c2ccccc2)c2ccccc2)cc1,Potency,[1],19.9 µM (active) and 23.9 µM (active)
same,Potency,[2],14.1 µM (active) and 21.3 µM (active)
same,Potency,[3],31.6 µM (active)
same,Potency,[4],12.6 µM (active) and 19 µM (active)
same,Potency,[5],31.6 µM (active) and 23.9 µM (active)
same,Potency,[6],31.6 µM (active) and 21.3 µM (active)
same,Potency,[7],19.9 µM (active) and 23.9 µM (active)
same,Potency,[8],19.9 µM (active) and 21.3 µM (active)
same,Potency,[9],17.7 µM (active) and 16.9 µM (active)
same,Potency,[10],inactive
same,Potency,[11],28.1 µM (active) and 23.9 µM (active)
same,Potency,[12],inactive
same,Potency,[13],17.7 µM (active) and 21.3 µM (active)
same,Potency,[14],39.7 µM (active) and inactive
same,Potency,[15],31.6 µM (active) and 23.9 µM (active)
same,Potency,[16],12.6 µM (active) and 21.3 µM (active)
same,Potency,[17],12.6 µM (active) and 21.3 µM (active)
same,Potency,[18],35.4 µM (active)
same,Potency,[19],inactive
same,Potency,[20],35.4 µM (active) and 21.3 µM (active)
O=C(O)CCc1ccccc1,Potency,[1],inactive
same,Potency,[2],inactive
same,Potency,[3],inactive
same,max response,[4],3.43% (inactive)
same,Potency,[5],inactive
same,Potency,[6],inactive
same,Potency,[7],inactive
same,Potency,[8],inactive
same,Potency,[9],inactive
same,Potency,[10],inactive
same,Potency,[11],inactive
same,Potency,[12],inactive
same,Potency,[13],inactive
same,Potency,[14],inactive
same,Potency,[15],inactive
same,Potency,[16],inactive
same,Potency,[17],inactive
same,Potency,[18],inactive
same,Potency,[19],inactive
same,Potency,[20],inactive
CCCCCCCCCCCCCC[P+](CCCC)(CCCC)CCCC,Potency,[1],13.7 µM (active) and 17.4 µM (active)
same,Potency,[2],5.46 µM (active) and 549 nM (active)
same,Potency,[3],38.7 µM (active) and 17.4 µM (active)
same,Potency,[4],137 nM (active) and 174 nM (active)
same,Potency,[5],12.2 µM (active) and 17.4 µM (active)
same,Potency,[6],21.8 µM (active) and 19.5 µM (active)
same,Potency,[7],21.8 µM (active) and 12.3 µM (active)
same,Potency,[8],21.8 µM (active) and 15.5 µM (active)
same,Potency,[9],19.4 µM (active) and 17.4 µM (active)
same,Potency,[10],inactive
same,Potency,[11],12.2 µM (active) and 17.4 µM (active)
same,Potency,[12],inactive
same,Potency,[13],19.4 µM (active) and 15.5 µM (active)
same,Potency,[14],17.3 µM (active) and 21.9 µM (active)
same,Potency,[15],21.8 µM (active) and 15.5 µM (active)
same,Potency,[16],387 nM (active) and 616 nM (active)
same,Potency,[17],24.4 µM (active) and 19.5 µM (active)
same,Potency,[18],17.3 µM (active) and 19.5 µM (active)
same,Potency,[19],inactive
same,Potency,[20],24.4 µM (active) and 19.5 µM (active)
C#CC(C)(CC)OC(=O)c1ccccc1C(=O)O (centres undefined),Potency,[1],inactive
same,Potency,[2],inactive
same,Potency,[3],inactive
same,max response,[4],0.788% (inactive)
same,Potency,[5],inactive
same,Potency,[6],inactive
same,Potency,[7],inactive
same,Potency,[8],inactive
same,Potency,[9],inactive
same,Potency,[10],inactive
same,Potency,[11],inactive
same,Potency,[12],inactive
same,Potency,[13],inactive
same,Potency,[14],inactive
same,Potency,[15],inactive
same,Potency,[16],inactive
same,Potency,[17],inactive
same,Potency,[18],inactive
same,Potency,[19],inactive
same,Potency,[20],inactive
Nc1nc2ccccc2[nH]1,Potency,[1],inactive
same,Potency,[2],inactive
same,Potency,[3],inactive
same,max response,[4],0.0562% (inactive) and 7.05% (inactive)
same,Potency,[5],inactive
same,Potency,[6],inactive
same,Potency,[7],inactive
same,Potency,[8],inactive
same,Potency,[9],inactive and 216 nM (active)
same,Potency,[10],inactive
same,Potency,[11],inactive
same,Potency,[12],inactive
same,Potency,[13],inactive
same,Potency,[14],inactive
same,Potency,[16],inactive
same,Potency,[17],inactive
same,Potency,[18],inactive
same,Potency,[19],inactive
same,Potency,[20],inactive
O=C(Oc1ccccc1)c1ccccc1O,Potency,[1],inactive
same,Potency,[2],inactive
same,Potency,[3],inactive
same,max response,[4],-18.8% (inactive) and -3% (inactive) and 3.05% (inactive)
same,Potency,[5],inactive
same,Potency,[6],inactive
same,Potency,[7],inactive
same,Potency,[8],inactive
same,Potency,[9],inactive
same,Potency,[10],inactive
same,Potency,[11],inactive
same,Potency,[12],inactive
same,Potency,[13],inactive
same,Potency,[14],inactive
same,Potency,[15],inactive
same,Potency,[16],inactive
same,Potency,[17],inactive
same,Potency,[18],inactive
same,Potency,[20],inactive
CO[Si](OC)(OC)c1ccccc1,Potency,[1],inactive
same,Potency,[2],inactive
same,Potency,[3],inactive
same,max response,[4],0.242% (inactive)
same,Potency,[5],inactive
same,Potency,[6],inactive
same,Potency,[7],inactive
same,Potency,[8],inactive
same,Potency,[9],inactive
same,Potency,[10],inactive
same,Potency,[11],inactive
same,Potency,[12],inactive
same,Potency,[13],inactive
same,Potency,[14],inactive
same,Potency,[15],inactive
same,Potency,[16],inactive
same,Potency,[17],inactive
same,Potency,[18],inactive
same,Potency,[20],inactive

# Source: PubChem BioAssay (Tox21)
